# Active and inactive are the calls of the source.
# Columns and labels:
# [1] = binders of probe aFSTL3 on microarray, primary screen, stem cell growth factor project, biochemical, small-molecule microarray, fluorescence 635/667 (AID 1064); conditions: higher = more signal;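 note: measures binding of the biotinylated anti-FSTL3 antibody to printed compounds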
# [2] = binders from COS7 lysate, DM2A8 probe, primary screen, torsin A project, cell lysate, small-molecule microarray, fluorescence 635/667 (AID 1065); conditions: higher = more signal, COS7 lysate expressing mutant human TOR1A
# [3] = binders of probe aFGF2 on microarray, primary screen, stem cell growth factor project, biochemical, small-molecule microarray, fluorescence 635/667 (AID 1067); conditions: higher = more signal;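 note: measures binding of biotinylated aFGF2 protein to printed compounds on slides; z-score merges feature fluorescence and signal-to-noise across triplicate slides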
# [4] = binders of probe aFGF10 on microarray, primary screen, stem cell growth factor project, biochemical, small-molecule microarray, fluorescence 635/667 (AID 1071); conditions: higher = more signal;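 note: score merges 667 nm spot intensity and signal to noise from triplicate slides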
# [5] = target: Neurogenic locus notch homolog protein 2 (Homo sapiens) (UniProt Q04721); experiment: Notch2 binders on small-molecule microarrays, primary screen, biochemical, small-molecule microarray, 635 nm fluorescence, stem cell growth factors (AID 1073); conditions: Notch2 binding, higher = more signal
# [6] = target: Pro-neuregulin-1, membrane-bound isoform (Homo sapiens) (UniProt Q02297); experiment: NRG1 binders on small-molecule microarrays, primary screen, psychiatric disease protein project, biochemical, small-molecule microarray, fluorescence 635/667 (AID 1075); conditions: NRG1 binding, 635 nm fluorescence, higher = more signal;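 note: score combines 667 nm spot fluorescence with signal to noise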
# [7] = system: Neuregulin-1 EGF-like domain; experiment: binders of neuregulin-1 EGF-like domain, primary screen, biochemical, small-molecule microarray, 635 nm fluorescence (AID 1081); conditions: small-molecule microarray binding, higher = more signal;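 note: binding of the protein to compounds printed on small-molecule microarray slides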
# [8] = FRG1 promoter luciferase signal modulators, primary screen, FRG1 inhibition for FSHD, cell-based, C2C12 myotubes, firefly/Renilla luciferase, luminescence (AID 1084); conditions: higher = more signal, called active from +8 up or from −8 down
# [9] = binders of probe aFST on microarray, primary screen, stem cell growth factor project, biochemical, small-molecule microarray, fluorescence 635/667 (AID 1086); conditions: higher = more signal;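 note: score merges 667 nm fluorescence with signal-to-noise of each printed compound spot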
# [10] = binders of probe aHhip on microarray, primary screen, stem cell growth factor project, biochemical, small-molecule microarray, fluorescence 635/667 (AID 1087); conditions: higher = more signal;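 note: score merges spot fluorescence at 667nm with spot signal to noise ratio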
# [11] = system: PRMT1 (protein arginine N-methyltransferase 1); experiment: PRMT1 binders on small-molecule microarrays, primary screen, biochemical, small-molecule microarray, 635 nm fluorescence (AID 1088); conditions: small-molecule microarray binding, higher = more signal;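 note: binding of Prmt1 protein to compounds spotted on small-molecule microarray slides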
# [12] = yeast growth modulation, basal conditions, primary screen, YJM789 clinical isolate, OD600, 24 h (AID 1089);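 note: growth of clinical yeast isolate S. cerevisiae YJM 789 seeded 1000 cells per well; test concentration not given here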; conditions: S. cerevisiae YJM789 growth, higher = more signal, called active from +8 up or from −8 down
# [13] = fission yeast growth modulation, primary screen, strain 972, OD600, 24 h, no modulator (AID 1090);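 note: basal condition with compound alone and no growth modifier present; test concentration not given here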; conditions: S. pombe 972 growth, higher = more signal, called active from +8 up or from −8 down
# [14] = S. cerevisiae growth modulation with rapamycin, primary screen, strain BY4716, OD600, 96 h (AID 1091); conditions: higher = more signal, called active from +8 up or from −8 down; note: test concentration not given here
# [15] = target: Torsin-1A-interacting protein 2 (Homo sapiens) (UniProt Q8NFQ8); experiment: LULL1 binders on small-molecule microarray, primary screen, cell lysate, human LULL1 lysate, 635/667 nm fluorescence (AID 1092); conditions: hLULL1 lysate binding, 635 nm fluorescence, higher = more signal;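 note: probe is lysate of COS7 cells overexpressing human LULL1; score merges per-feature 667 nm fluorescence with signal-to-noise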
# [16] = E. coli growth modulation, two-sided OD650, primary screen, E. coli filamentation project, strain DRC41, 24 h (AID 1093); conditions: OD650, 24 h, higher = more signal, called active from +8 up or from −8 down;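 note: MC1000 strain lacking acrAB efflux and sulA so SOS filamentation is blocked; test concentration not given here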
# [17] = small-molecule microarray binders of probe aLefty2, primary screen, biochemical, biotinylated probe, 635/667 nm fluorescence (AID 1094); conditions: higher = more signal;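 note: score merges spot fluorescence near 667 nm with spot signal-to-noise ratio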
# [18] = system: Noggin (protein binding on small-molecule microarray); experiment: Noggin binders on small-molecule microarray, primary screen, biochemical, 635/667 nm fluorescence (AID 1095); conditions: 635 nm fluorescence, higher = more signal;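 note: score merges 667 nm feature fluorescence with signal to noise over triplicate slides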
# [19] = target: Neurogenic locus notch homolog protein 3 (Homo sapiens) (UniProt Q9UM47); experiment: NOTCH3 binders on small-molecule microarray, primary screen, biochemical, 635/667 nm fluorescence (AID 1096); conditions: NOTCH3 binding, 635 nm fluorescence, higher = more signal
# [20] = small-molecule microarray binders of probe aEGFR, primary screen, biochemical, biotinylated probe, 635/667 nm fluorescence (AID 1097); conditions: higher = more signal;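 note: probe is a biotinylated anti-EGFR antibody binding compounds printed on slides; score combines fluorescence near 667 nm and signal to noise of each spot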
# Neurogenic locus notch homolog protein 3 (Homo sapiens), sequence (Q9UM47 whole entry, looked up): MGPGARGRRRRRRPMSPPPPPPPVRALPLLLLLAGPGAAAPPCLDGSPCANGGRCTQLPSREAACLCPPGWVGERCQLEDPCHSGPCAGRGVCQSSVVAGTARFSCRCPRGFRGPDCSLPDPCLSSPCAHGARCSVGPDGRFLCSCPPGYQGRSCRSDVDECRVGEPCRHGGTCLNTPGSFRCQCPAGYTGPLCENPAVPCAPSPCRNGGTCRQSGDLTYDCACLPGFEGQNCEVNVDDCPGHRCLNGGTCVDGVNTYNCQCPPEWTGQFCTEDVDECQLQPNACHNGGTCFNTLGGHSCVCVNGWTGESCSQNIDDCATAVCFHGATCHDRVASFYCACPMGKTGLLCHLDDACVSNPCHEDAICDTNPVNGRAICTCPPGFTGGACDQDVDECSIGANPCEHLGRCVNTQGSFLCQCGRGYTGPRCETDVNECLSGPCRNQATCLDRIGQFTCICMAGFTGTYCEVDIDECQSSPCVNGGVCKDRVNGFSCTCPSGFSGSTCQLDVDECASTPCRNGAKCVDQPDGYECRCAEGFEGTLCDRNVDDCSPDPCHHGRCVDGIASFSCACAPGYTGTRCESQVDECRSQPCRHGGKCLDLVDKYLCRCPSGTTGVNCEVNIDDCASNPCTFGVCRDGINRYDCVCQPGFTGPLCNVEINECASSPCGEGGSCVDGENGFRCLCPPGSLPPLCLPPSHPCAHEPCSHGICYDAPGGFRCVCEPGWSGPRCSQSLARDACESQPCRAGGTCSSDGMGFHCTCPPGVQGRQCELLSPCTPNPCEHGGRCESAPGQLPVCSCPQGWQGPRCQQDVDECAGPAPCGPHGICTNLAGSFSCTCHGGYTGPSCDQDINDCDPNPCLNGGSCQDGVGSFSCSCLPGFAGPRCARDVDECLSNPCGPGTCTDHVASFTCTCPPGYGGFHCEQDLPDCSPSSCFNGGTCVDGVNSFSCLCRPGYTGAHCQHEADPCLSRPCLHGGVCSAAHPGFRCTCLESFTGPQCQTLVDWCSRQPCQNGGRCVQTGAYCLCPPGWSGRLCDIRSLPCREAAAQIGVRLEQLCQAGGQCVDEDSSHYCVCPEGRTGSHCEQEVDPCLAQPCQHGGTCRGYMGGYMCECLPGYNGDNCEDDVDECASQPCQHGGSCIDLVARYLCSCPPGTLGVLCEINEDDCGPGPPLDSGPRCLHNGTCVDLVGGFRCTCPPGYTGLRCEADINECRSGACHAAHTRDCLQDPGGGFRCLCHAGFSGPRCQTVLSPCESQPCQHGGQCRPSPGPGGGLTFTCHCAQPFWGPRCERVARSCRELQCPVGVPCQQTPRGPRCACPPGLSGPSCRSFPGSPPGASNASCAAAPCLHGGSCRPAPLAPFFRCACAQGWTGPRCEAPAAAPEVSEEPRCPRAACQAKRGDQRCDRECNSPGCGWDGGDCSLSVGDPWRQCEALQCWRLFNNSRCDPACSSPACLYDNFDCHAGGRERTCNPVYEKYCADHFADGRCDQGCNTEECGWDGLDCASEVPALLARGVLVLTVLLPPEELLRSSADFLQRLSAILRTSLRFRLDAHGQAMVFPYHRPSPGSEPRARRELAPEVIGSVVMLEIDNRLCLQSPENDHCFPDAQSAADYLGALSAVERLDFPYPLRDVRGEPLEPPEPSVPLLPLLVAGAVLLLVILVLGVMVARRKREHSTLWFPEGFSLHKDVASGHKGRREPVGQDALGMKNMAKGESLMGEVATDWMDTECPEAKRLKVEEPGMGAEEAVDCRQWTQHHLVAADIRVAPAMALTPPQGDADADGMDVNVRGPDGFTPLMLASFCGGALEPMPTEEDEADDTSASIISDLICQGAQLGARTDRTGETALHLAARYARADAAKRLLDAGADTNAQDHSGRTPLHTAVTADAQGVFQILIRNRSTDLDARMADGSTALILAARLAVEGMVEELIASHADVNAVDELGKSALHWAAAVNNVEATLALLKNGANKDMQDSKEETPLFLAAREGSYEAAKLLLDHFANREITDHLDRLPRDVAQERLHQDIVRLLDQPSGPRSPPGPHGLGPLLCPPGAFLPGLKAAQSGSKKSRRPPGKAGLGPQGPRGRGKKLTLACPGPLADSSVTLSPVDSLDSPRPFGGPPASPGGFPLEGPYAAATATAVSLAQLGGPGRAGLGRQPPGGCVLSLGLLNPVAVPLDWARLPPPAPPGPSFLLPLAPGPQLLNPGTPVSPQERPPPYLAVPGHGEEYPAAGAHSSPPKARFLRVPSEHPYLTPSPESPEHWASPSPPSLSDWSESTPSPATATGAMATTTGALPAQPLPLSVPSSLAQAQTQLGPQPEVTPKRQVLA
# Torsin-1A-interacting protein 2 (Homo sapiens), sequence (Q8NFQ8 whole entry, looked up): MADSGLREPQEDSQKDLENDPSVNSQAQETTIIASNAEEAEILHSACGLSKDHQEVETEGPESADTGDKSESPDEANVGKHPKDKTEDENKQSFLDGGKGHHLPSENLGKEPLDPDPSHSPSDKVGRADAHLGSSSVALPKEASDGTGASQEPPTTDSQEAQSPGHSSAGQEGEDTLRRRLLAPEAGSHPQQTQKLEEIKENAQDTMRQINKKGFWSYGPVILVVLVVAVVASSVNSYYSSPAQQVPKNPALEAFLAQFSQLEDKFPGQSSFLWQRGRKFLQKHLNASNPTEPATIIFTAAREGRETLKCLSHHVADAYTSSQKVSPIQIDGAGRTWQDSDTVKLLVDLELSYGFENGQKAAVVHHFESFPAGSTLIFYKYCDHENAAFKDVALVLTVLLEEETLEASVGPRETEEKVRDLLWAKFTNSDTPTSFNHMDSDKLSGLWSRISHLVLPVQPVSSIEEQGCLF
# Pro-neuregulin-1, membrane-bound isoform (Homo sapiens), sequence (Q02297 whole entry, looked up, the tested form may be a part, canonical isoform): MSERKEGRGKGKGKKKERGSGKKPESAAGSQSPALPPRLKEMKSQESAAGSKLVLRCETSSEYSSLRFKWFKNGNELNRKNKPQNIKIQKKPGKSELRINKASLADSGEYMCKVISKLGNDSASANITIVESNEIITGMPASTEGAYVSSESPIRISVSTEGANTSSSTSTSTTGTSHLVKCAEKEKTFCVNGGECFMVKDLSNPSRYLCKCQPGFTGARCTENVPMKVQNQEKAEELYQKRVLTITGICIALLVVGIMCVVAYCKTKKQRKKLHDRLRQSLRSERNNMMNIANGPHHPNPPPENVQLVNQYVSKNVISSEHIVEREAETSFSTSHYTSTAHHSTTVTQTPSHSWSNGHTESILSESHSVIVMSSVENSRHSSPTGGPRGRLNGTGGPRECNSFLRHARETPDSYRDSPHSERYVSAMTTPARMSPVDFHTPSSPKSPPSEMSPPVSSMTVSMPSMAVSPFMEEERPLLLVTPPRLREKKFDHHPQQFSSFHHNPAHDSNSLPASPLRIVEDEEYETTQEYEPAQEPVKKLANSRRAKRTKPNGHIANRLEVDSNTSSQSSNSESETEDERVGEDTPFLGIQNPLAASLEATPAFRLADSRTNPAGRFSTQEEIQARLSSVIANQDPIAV
compound,measurement,setting,value
CC(C)CON=C1C[C@@H](O)[C@@H](O)[C@@H]2[C@@H]3C(=O)N(C(C)(C)C)C(=O)[C@@H]3CC[C@H]12,composite z-score,[1],1.33
same,composite z-score,[2],0.275
same,composite z-score,[3],-0.133
same,composite z-score,[4],-0.136
same,composite z-score,[5],-0.681
same,composite z-score,[6],0.414
same,composite z-score,[7],-0.099
same,z-score,[8],-0.392 (inactive)
same,composite z-score,[9],-0.142
same,composite z-score,[10],-0.21
same,composite z-score,[11],0.829
same,z-score,[12],-0.318 (inactive)
same,z-score,[13],0.674 (inactive)
same,z-score,[14],0.0851 (inactive)
same,composite z-score,[15],1.96
same,z-score,[16],0.573 (inactive)
same,composite z-score,[17],0.0577
same,composite z-score,[18],-0.316
same,composite z-score,[19],-0.562
same,composite z-score,[20],-0.0966
CCOC(=O)[C@H](Cc1ccccc1)NC(=O)CCC1CC(OC(=O)NCCc2ccc(F)cc2)CC2(CCCC(COC(=O)NCC3CCCCC3)O2)O1 (stereo not given in full),composite z-score,[1],-0.509
same,composite z-score,[2],0.574
same,composite z-score,[3],-0.0425
same,composite z-score,[4],0.582
same,composite z-score,[5],1.42
same,composite z-score,[6],0.513
same,composite z-score,[7],1.1
same,z-score,[8],-0.692 (inactive)
same,composite z-score,[9],0.676
same,composite z-score,[10],-0.302
same,composite z-score,[11],1.55
same,z-score,[12],0.644 (inactive)
same,z-score,[13],0.432 (inactive)
same,z-score,[14],0.6 (inactive)
same,composite z-score,[15],2.4
same,z-score,[16],0.18 (inactive)
same,composite z-score,[17],-0.106
same,composite z-score,[18],0.53
same,composite z-score,[19],1.07
same,composite z-score,[20],0.0282
Cc1ccc(S(=O)(=O)n2c3ccccc3c3nnc(C(=O)c4ccccc4)nc32)cc1,composite z-score,[1],-0.474
same,composite z-score,[2],0.338
same,composite z-score,[3],-0.0603
same,composite z-score,[4],0.316
same,composite z-score,[5],0.197
same,composite z-score,[6],-0.457
same,composite z-score,[7],0.355
same,z-score,[8],49.6 (active)
same,composite z-score,[9],0.141
same,composite z-score,[10],-0.137
same,composite z-score,[11],-0.875
same,z-score,[12],-0.232 (inactive)
same,z-score,[13],-0.683 (inactive)
same,z-score,[14],0.881 (inactive)
same,composite z-score,[15],-0.0929
same,z-score,[16],0.878 (inactive)
same,composite z-score,[17],-0.122
same,composite z-score,[18],0.0828
same,composite z-score,[19],-0.467
same,composite z-score,[20],0.0099
CCOC(=O)[C@H](CC(C)C)NC(=O)CCC1CC(OC(=O)NCc2cccc3ccccc23)CC2(CCCC(COC(=O)NCCOC)O2)O1 (stereo not given in full),composite z-score,[1],-0.56
same,composite z-score,[2],0.071
same,composite z-score,[3],-0.0216
same,composite z-score,[4],0.482
same,composite z-score,[5],1.36
same,composite z-score,[6],1.27
same,composite z-score,[7],0.931
same,z-score,[8],-0.0725 (inactive)
same,composite z-score,[9],0.754
same,composite z-score,[10],-0.214
same,composite z-score,[11],1.5
same,z-score,[12],-1.43 (inactive)
same,z-score,[13],-0.837 (inactive)
same,z-score,[14],-1.09 (inactive)
same,composite z-score,[15],2.7
same,z-score,[16],-0.157 (inactive)
same,composite z-score,[17],-0.0633
same,composite z-score,[18],0.607
same,composite z-score,[19],1.08
same,composite z-score,[20],0.0576
CCOC(=O)C1=NO[C@]2(C=C(Br)C3(OCCCO3)[C@H]3O[C@H]32)C1,composite z-score,[1],0.0733
same,composite z-score,[2],2.19
same,composite z-score,[3],-0.116
same,composite z-score,[4],-0.229
same,composite z-score,[5],-0.212
same,composite z-score,[6],-0.722
same,composite z-score,[7],-0.208
same,z-score,[8],0.293 (inactive)
same,composite z-score,[9],-0.132
same,composite z-score,[10],-0.0726
same,composite z-score,[11],-0.365
same,z-score,[12],-0.658 (inactive)
same,z-score,[13],-1.06 (inactive)
same,z-score,[14],-0.155 (inactive)
same,composite z-score,[15],0.141
same,z-score,[16],0.874 (inactive)
same,composite z-score,[17],-0.244
same,composite z-score,[18],-0.519
same,composite z-score,[19],-0.862
same,composite z-score,[20],0.0214
C#CCCCON=C1C[C@@H](O)[C@@H](O)[C@@H]2[C@@H]3C(=O)N(C(C)(C)C)C(=O)[C@@H]3CC[C@@H]12,composite z-score,[1],2.02
same,composite z-score,[2],0.0189
same,composite z-score,[3],-0.0468
same,composite z-score,[4],-0.0755
same,composite z-score,[5],-0.707
same,composite z-score,[6],-0.107
same,composite z-score,[7],-0.117
same,z-score,[8],-0.305 (inactive)
same,composite z-score,[9],0.987
same,composite z-score,[10],-0.0645
same,composite z-score,[11],-0.227
same,z-score,[12],0.266 (inactive)
same,z-score,[13],0.0546 (inactive)
same,z-score,[14],0.934 (inactive)
same,composite z-score,[15],0.148
same,z-score,[16],-0.131 (inactive)
same,composite z-score,[17],0.502
same,composite z-score,[18],-1.11
same,composite z-score,[19],-1.07
same,composite z-score,[20],-0.106
C#CCCCON=C1C[C@@H](O)[C@@H](O)[C@@H]2[C@@H]3C(=O)N(c4cccc(Oc5ccccc5)c4)C(=O)[C@@H]3CC[C@H]12,composite z-score,[1],-0.2
same,composite z-score,[2],0.744
same,composite z-score,[3],-0.129
same,composite z-score,[4],-0.264
same,composite z-score,[5],-0.87
same,composite z-score,[6],0.248
same,composite z-score,[7],0.425
same,z-score,[8],1.2 (inactive)
same,composite z-score,[9],-0.464
same,composite z-score,[10],-0.0193
same,composite z-score,[11],-0.684
same,z-score,[12],0.74 (inactive)
same,z-score,[13],0.202 (inactive)
same,z-score,[14],-0.284 (inactive)
same,composite z-score,[15],-0.204
same,z-score,[16],0.676 (inactive)
same,composite z-score,[17],-0.172
same,composite z-score,[18],-0.738
same,composite z-score,[19],-0.581
same,composite z-score,[20],-0.213
C[C@@H]1NC(=O)[C@@H](C)COC(=O)[C@H](C)NC(=O)[C@@H](C)COC1=O,composite z-score,[1],-0.537
same,composite z-score,[2],0.472
same,composite z-score,[3],-0.121
same,composite z-score,[4],0.489
same,composite z-score,[5],0.51
same,composite z-score,[6],-0.292
same,composite z-score,[7],1.14
same,z-score,[8],-3.49 (inactive)
same,composite z-score,[9],0.253
same,composite z-score,[10],0.0623
same,composite z-score,[11],0.455
same,z-score,[12],-0.335 (inactive)
same,z-score,[13],-0.924 (inactive)
same,z-score,[14],-1.94 (inactive)
same,composite z-score,[15],1.03
same,z-score,[16],-0.0698 (inactive)
same,composite z-score,[17],-0.0186
same,composite z-score,[18],0.79
same,composite z-score,[19],-0.0611
same,composite z-score,[20],0.132
CO[C@H]1COC(=O)[C@@H](C)COC(=O)[C@H](COCc2ccccc2)NC(=O)CC=C[C@H]1C,composite z-score,[1],-0.325
same,composite z-score,[2],1.45
same,composite z-score,[3],-0.156
same,composite z-score,[4],-0.607
same,composite z-score,[5],-1.58
same,composite z-score,[6],-1.19
same,composite z-score,[7],-1.43
same,z-score,[8],-0.335 (inactive)
same,composite z-score,[9],0.1
same,composite z-score,[10],-0.0672
same,composite z-score,[11],0.409
same,z-score,[12],0.0827 (inactive)
same,z-score,[13],-0.704 (inactive)
same,z-score,[14],0.007 (inactive)
same,composite z-score,[15],-1.28
same,z-score,[16],0.456 (inactive)
same,composite z-score,[17],-0.128
same,composite z-score,[18],0.98
same,composite z-score,[19],-0.944
same,composite z-score,[20],-0.196
CCOC(=O)[C@H](Cc1ccccc1)NC(=O)OC1CC(CCC2CC(CC)=NO2)OC2(CCCC(COC(=O)NCCC(C)C)O2)C1 (stereo not given in full),composite z-score,[1],-0.436
same,composite z-score,[2],-0.235
same,composite z-score,[3],-0.0692
same,composite z-score,[4],0.354
same,composite z-score,[5],0.165
same,composite z-score,[6],0.418
same,composite z-score,[7],0.86
same,z-score,[8],0.309 (inactive)
same,composite z-score,[9],-0.0729
same,composite z-score,[10],-0.218
same,composite z-score,[11],1.19
same,z-score,[12],-0.764 (inactive)
same,z-score,[13],0.595 (inactive)
same,z-score,[14],0.344 (inactive)
same,composite z-score,[15],1.44
same,z-score,[16],1.11 (inactive)
same,composite z-score,[17],-0.147
same,composite z-score,[18],0.322
same,composite z-score,[19],-0.0258
same,composite z-score,[20],-0.0721

# Source: PubChem BioAssay
